Measured values published in the supplement of paper PMC11537057.
Counter-ions that a name gives are not always drawn. In all, about 1,700 compounds went through this assay and about 15 (0.9%) showed activity. The entries come from a sample that favours actives as a whole. Values without a mark were called inactive.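 The calls were made as follows: active = infection cut by 80% or more with cell growth above 90% in both runs; inactive = the rest.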

Test system: HSV-1 strain 17 YFP-ICP4 in A549
Test: HSV-1 infection relative to DMSO (ICP4-YFP per H2B-RFP signal); higher = more viral infection (less antiviral activity), active = hit call of the paper
Conditions: 10 µM; 48 h; MOI: 0.1
Experimental: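 Selleck FDA-approved library (L1300) screened in duplicate at 10 µM on A549 H2B-mRuby cells in 384-well plates, infected with HSV-1 strain 17 YFP-ICP4 at MOI 0.1 one hour before drug addition. Imaged after 2 days at 37°C. Cell growth (H2B-RFP) and infection (ICP4-YFP) are expressed as % of DMSO-treated wells. Hits: growth >90% and infection <20% of DMSO.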

Compound | HSV-1 infection
CC1=NN(c2ccc(C)c(C)c2)C(=O)/C1=N\Nc1cccc(-c2cccc(C(=O)O)c2)c1O [Eltrombopag Olamine] | 99%
CC1=NN(c2ccc(C)c(C)c2)C(=O)/C1=N\Nc1cccc(-c2cccc(C(=O)O)c2)c1O [Eltrombopag] | 82.4%
CS(=O)(=O)n1cc2c(n1)CN([C@H]1CO[C@H](c3cc(F)ccc3F)[C@@H](N)C1)C2 [Omarigliptin (MK-3102)] | 106%
CCCCCCCCCCCCCCCCOc1nc2ccc(C)cc2c(=O)o1 [Cetilistat] | 103%
CCOc1cc2ncc(C#N)c(Nc3ccc(OCc4ccccn4)c(Cl)c3)c2cc1NC(=O)/C=C/CN(C)C [Neratinib (HKI-272)] | 73.4%
CC(=O)N1C[C@H](O)C[C@H]1C(=O)O [Oxaceprol] | 97.8%
COC[C@H]1C[C@@H](c2nc(-c3ccc4c(c3)COc3cc5c(ccc6nc([C@@H]7CC[C@H](C)N7C(=O)[C@@H](NC(=O)OC)C(C)C)[nH]c65)cc3-4)c[nH]2)N(C(=O)[C@H](NC(=O)OC)c2ccccc2)C1 [Velpatasvir] | 102%
CCC/N=C1\S/C(=C\c2ccc(OC[C@H](O)CO)c(Cl)c2)C(=O)N1c1ccccc1C [Ponesimod] | 57.6%
CCOc1ccc(Cc2cc([C@]34OC[C@](CO)(O3)[C@@H](O)[C@H](O)[C@H]4O)ccc2Cl)cc1 [Ertugliflozin] | 114%
C=C1CC[C@H](O)C/C1=C/C=C1\CCC[C@]2(C)[C@@H]([C@H](C)CCCC(C)(C)O)CC[C@@H]12 [Calcifediol] | 89.7%
CCOC(=O)N[C@@H]1CC[C@@H]2[C@@H](C1)C[C@H]1C(=O)O[C@H](C)[C@H]1[C@H]2/C=C/c1ccc(-c2cccc(F)c2)cn1 [Vorapaxar] | 113%
CN[C@@H]1[C@@H](O)[C@@H](O[C@@H]2[C@@H](O)[C@H](O[C@H]3O[C@H](CN)[C@@H](O)[C@H](O)[C@H]3O)[C@@H](N)C[C@H]2NC(=O)[C@@H](O)CN)OC[C@]1(C)O [Isepamicin Sulphate] | 124%
CO/N=C(\C(=O)N[C@@H]1C(=O)N2C(C(=O)[O-])=C(C[n+]3cccc4c3CCC4)CS[C@H]12)c1csc(N)n1 [Cefpirome sulfate] | 108%
CC(C)(CO)C(O)C(=O)NCCCO (racemic) [DL-Panthenol] | 94%
CNC[C@H](O)[C@@H](O)[C@H](O)[C@H](O)CO.CNC[C@H](O)[C@@H](O)[C@H](O)[C@H](O)CO.O=C([O-])CN(CCN(CC(=O)[O-])CC(=O)O)CCN(CC(=O)[O-])CC(=O)O.[Gd+3] [Gadopentetate Dimeglumine] | 77.6%
COc1ccccc1OCCN [Carvedilol EP IMpurity E] | 82.6%
CC(C)[C@H]1C(=O)N[C@@H](CCCN=C(N)N)C(=O)NCC(=O)N[C@@H](CC(=O)O)C(=O)N[C@H](Cc2ccccc2)C(=O)N1C | 86.4%
CNC(=O)c1ccc2cc([C@@]3(O)CCn4cncc43)ccc2c1 [TAK-700 (Orteronel)] | 58.5%
Cc1cccc(C)c1N(CC(=O)Nc1ccc(-c2ncon2)cc1)C(=O)C1CCS(=O)(=O)CC1 [Amenamevir] | 2.63% (active)
[OH][Al]([OH])[OH] [Aluminium hydroxide] | 113%
COc1ccc([C@]2(C#N)CC[C@@H](C(=O)O)CC2)cc1OC1CCCC1 [Cilomilast] | 94%
COc1cc(O)c(C(=O)Nc2nc(C(=O)NCCN(C(C)C)C(C)C)cs2)cc1OC [Acotiamide] | 116%
COc1cc(O)c(C(=O)Nc2nc(C(=O)NCCN(C(C)C)C(C)C)cs2)cc1OC [Acotiamide hydrochloride] | 75.1%
Cc1c(-c2ccc(O)cc2)n(Cc2ccc(OCCN3CCCCCC3)cc2)c2ccc(O)cc12 [Bazedoxifene Acetate] | 31.7%
Cc1c(-c2ccc(O)cc2)n(Cc2ccc(OCCN3CCCCCC3)cc2)c2ccc(O)cc12 [Bazedoxifene HCl] | 26.6%
CCCSc1nc(N[C@@H]2C[C@H]2c2ccc(F)c(F)c2)c2nnn([C@@H]3C[C@H](OCCO)[C@@H](O)[C@H]3O)c2n1 [Ticagrelor] | 87.1%
C[C@@H]1CCO[C@H]2Cn3cc(C(=O)NCc4ccc(F)cc4F)c(=O)c(O)c3C(=O)N12 | 122%

Compound | HSV-1 infection
Cc1cc(N2CCN([C@@H]3CN[C@H](C(=O)N4CCSC4)C3)CC2)n(-c2ccccc2)n1 [Teneligliptin hydrobromide] | 113%
CCCCCCCCCCCCCCCCCC(=O)O [Stearic acid] | 86.7%
O=C([O-])[C@H](O)[C@@H](O)[C@H](O)[C@H](O)CO.O=C([O-])[C@H](O)[C@@H](O)[C@H](O)[C@H](O)CO.[Ca+2] [Calcium gluconate] | 83.3%
CC(=O)OCC(CCn1cnc2cnc(N)nc21)COC(C)=O [Famciclovir] | 102%
Nc1nc(O)c2ncn(CCC(CO)CO)c2n1 [Penciclovir] | 2.92% (active)
CCC(=O)O[C@]1(C(=O)CCl)[C@@H](C)C[C@H]2[C@@H]3C[C@H](F)C4=CC(=O)C=C[C@]4(C)[C@@]3(F)[C@@H](O)C[C@@]21C [Halobetasol Propionate] | 60.2%
CCc1ccc(Cc2ccc3c(c2)[C@]2(OC3)O[C@H](CO)[C@@H](O)[C@H](O)[C@H]2O)cc1 [Tofogliflozin(CSG 452)] | 92.2%
CC[C@H](C)[C@H](N)C(=O)O [isoleucine] | 114%
Cc1c(C(=O)NN2CCCCC2)nn(-c2ccc(Cl)cc2Cl)c1-c1ccc(Cl)cc1 [Rimonabant] | 94.5%
CC(C)c1nc(CN(C)C(=O)N[C@@H](CCN2CCOCC2)C(=O)N[C@H](CC[C@H](Cc2ccccc2)NC(=O)OCc2cncs2)Cc2ccccc2)cs1 [Cobicistat (GS-9350)] | 86.4%
CCN(c1cc(-c2ccc(CN3CCOCC3)cc2)cc(C(=O)NCc2c(C)cc(C)[nH]c2=O)c1C)C1CCOCC1 [Tazemetostat (EPZ-6438)] | 106%
Nc1cc(N2CCCCC2)nc(N)[n+]1OS(=O)(=O)[O-] [Minoxidil sulphate] | 97.8%
N[C@@H](CCC(=O)O)C(=O)[O-].[Na+] [L-Glutamic acid monosodium salt] | 84.3%
Cc1ccc(C(C)C)c(O)c1 [Thymol] | 95.3%
CCC(=O)O[C@@H]1CC(=O)O[C@H](C)C/C=C/C=C/[C@H](O)[C@H](C)C[C@H](CC=O)[C@H](O[C@@H]2O[C@H](C)[C@@H](O[C@H]3C[C@@](C)(O)[C@@H](OC(=O)CC)[C@H](C)O3)[C@H](N(C)C)[C@H]2O)[C@H]1OC [Midecamycin] | 96.5%
CN(N=O)C(=O)NC1C(O)OC(CO)C(O)C1O (centres undefined) [Streptozotocin (STZ)] | 73.6%
O=C(O)CSc1nnc(Br)n1-c1ccc(C2CC2)c2ccccc12 [Lesinurad] | 87.1%
CCCCCOc1ccc(-c2cc(-c3ccc(C(=O)N[C@H]4C[C@@H](O)[C@@H](O)NC(=O)[C@@H]5[C@@H](O)[C@@H](C)CN5C(=O)[C@H]([C@H](O)CC(N)=O)NC(=O)[C@H]([C@H](O)[C@@H](O)c5ccc(O)c(OS(=O)(=O)O)c5)NC(=O)[C@@H]5C[C@@H](O)CN5C(=O)[C@H]([C@@H](C)O)NC4=O)cc3)no2)cc1 [Micafungin Sodium] | 105%
CCc1c(Cl)c(O)c(Cl)c(O)c1C(=O)O[C@H]1[C@H](O)[C@H](OC)[C@H](OC/C2=C\C=C\C[C@H](O)/C(C)=C/[C@H](CC)[C@@H](O[C@@H]3OC(C)(C)[C@@H](OC(=O)C(C)C)[C@H](O)[C@@H]3O)/C(C)=C/C(C)=C/C[C@@H]([C@@H](C)O)OC2=O)O[C@@H]1C [Fidaxomicin] | 126%
CC(=C(CCOC(=O)C(C)C)SSC(CCOC(=O)C(C)C)=C(C)N(C=O)Cc1cnc(C)nc1N)N(C=O)Cc1cnc(C)nc1N (stereo in doubt) [Sulbutiamine] | 92.2%
C[N+](C)(C)CC(O)CC(=O)[O-] (racemic) [DL-Carnitine HCl] | 94.4%
Nc1ccc(S(=O)(=O)Nc2cncc(Cl)n2)cc1 [Sulfalozine sodium] | 105%
C=C[C@]1(C)C[C@@H](OC(=O)CS[C@@H]2C[C@H]3CC[C@@H](C2)N3C)[C@]2(C)[C@H](C)CC[C@]3(CCC(=O)[C@H]32)[C@@H](C)[C@@H]1O [Retapamulin] | 32.7%
COc1cccc(-c2c(C)n(Cc3c(F)cccc3C(F)(F)F)c(=O)n(C[C@H](NCCCC(=O)O)c3ccccc3)c2=O)c1F [Elagolix Sodium] | 109%
OC(c1ccccc1)(c1ccccc1)C12CC[N+](CCOCc3ccccc3)(CC1)CC2 [Umeclidinium bromide] | 100%
CC1CNc2c(cccc2S(=O)(=O)N[C@@H](CCCNC(=N)N)C(=O)N2CC[C@@H](C)C[C@@H]2C(=O)O)C1 (some centres undefined) [Argatroban Monohydrate] | 97.4%
CC1CNc2c(cccc2S(=O)(=O)N[C@@H](CCCNC(=N)N)C(=O)N2CC[C@@H](C)C[C@@H]2C(=O)O)C1 (some centres undefined) [Argatroban] | 99.1%
